“And” between values parts separate entries of the source, which are not always exact repeats. Identical values can stand only once. Some compounds were tested as several samples or in several runs, with calls that do not always agree. The source made the active and inactive calls. Rule for the calls: active = hit-call score of the fitted dose curve at least 0.9, where 1 is the maximum; inactive = score below 0.9.

As usually defined, the AC50 is the concentration at which the activity in the assay is half-maximal.

One test deals with Aryl hydrocarbon receptor (Homo sapiens) (UniProt P35869). Briefly: ATG_Ahr_CIS: Attagene CIS-FACTORIAL HepG2 Assay for human Aryl Hydrocarbon Receptor (Ahr) (AID 2282930). Conditions: HepG2 AhR cis-factorial reporter transcription; actives raise or lower the signal. The method, boiled down: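 HepG2, transient MRTU (cis) transfection, 24 h exposure. RNA → cDNA → PCR → 6-FAM primer extension → HpaI 2 h 37 C → CE. Fit: bidirectional, DMSO baseline.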
Sequence of Aryl hydrocarbon receptor (Homo sapiens) (P35869 whole entry, looked up): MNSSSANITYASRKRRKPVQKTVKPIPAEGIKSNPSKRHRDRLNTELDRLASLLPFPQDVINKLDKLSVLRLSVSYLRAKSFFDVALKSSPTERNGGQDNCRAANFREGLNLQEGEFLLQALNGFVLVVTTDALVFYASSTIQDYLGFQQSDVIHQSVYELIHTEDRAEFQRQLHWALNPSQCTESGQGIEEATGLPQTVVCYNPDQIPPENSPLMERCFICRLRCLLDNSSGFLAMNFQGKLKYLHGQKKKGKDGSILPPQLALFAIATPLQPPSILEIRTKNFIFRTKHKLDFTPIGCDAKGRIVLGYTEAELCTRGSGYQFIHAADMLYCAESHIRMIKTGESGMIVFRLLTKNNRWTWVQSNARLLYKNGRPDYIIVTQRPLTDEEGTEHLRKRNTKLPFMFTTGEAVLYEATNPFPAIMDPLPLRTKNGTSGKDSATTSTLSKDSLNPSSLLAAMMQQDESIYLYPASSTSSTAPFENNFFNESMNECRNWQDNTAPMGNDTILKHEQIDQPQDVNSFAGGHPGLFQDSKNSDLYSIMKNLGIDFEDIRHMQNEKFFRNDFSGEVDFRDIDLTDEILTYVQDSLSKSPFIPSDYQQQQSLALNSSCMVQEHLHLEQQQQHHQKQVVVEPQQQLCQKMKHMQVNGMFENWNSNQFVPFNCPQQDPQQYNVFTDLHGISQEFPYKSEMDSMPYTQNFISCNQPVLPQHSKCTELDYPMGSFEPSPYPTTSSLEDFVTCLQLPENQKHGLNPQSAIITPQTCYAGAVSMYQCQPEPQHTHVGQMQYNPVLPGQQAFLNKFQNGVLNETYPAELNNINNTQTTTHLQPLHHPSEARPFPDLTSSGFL
As for `CCCCCCCCCCCC[N+](C)(C)Cc1ccccc1`, the compound was classed as inactive.

Consider `Cc1ccc(C(=O)c2ccccc2)cc1`, for which the compound was classed as inactive.

For the compound `O=CC(F)(F)C(F)(F)C(F)(F)C(F)F`, the result was inactive.

For `C[C@]12CC[C@@H]3c4ccc(O)cc4CC[C@H]3[C@@H]1C[C@@H](O)[C@@H]2O`, the compound was called inactive.

For the compound `Cc1cc(C(C)(C)C)c(O)c(C(C)(C)C)c1`, the compound was classed as inactive.

For the compound `CC(C)(C)c1ccc(O)c(O)c1`, the AC50 was 20 µM (active) and the outcome was inactive.

Take `CCCCCCCCCCCC(=O)O`: the compound was classed as inactive.

`CN(C)c1ccc(C(=C2C=CC(=[N+](C)C)C=C2)c2ccccc2)cc1`: the result was inactive.

Turning to `O=C1OC2(c3ccccc31)c1cc(I)c(O)c(I)c1Oc1c2cc(I)c(O)c1I`, the AC50 was 15.4 µM (active) and 27.3 µM (active) and 27.9 µM (active).

With `CC(O)COc1ccccc1` (stereo not given), the AC50 was 6.06 µM (active) and the compound was called inactive.

Consider `CN(C)CCOC(c1ccccc1)c1ccccc1`, for which the AC50 was 64 µM (active).

Consider `Cc1ccc2ccc3ccc(C)cc3c2c1`, for which the concentration at half-maximal activity (AC50) was 50.6 µM (active).

For `O=C(c1ccccc1)c1ccccc1`, the result was inactive.

`COCN(COC)c1nc(N(COC)COC)nc(N(COC)COC)n1`: the compound was called inactive.

For the compound `Cc1ccccc1C(OCCN(C)C)c1ccccc1` (stereo not given), the call was inactive.

In the case of `O=C(CCCN1CCC(O)(c2ccc(Cl)cc2)CC1)c1ccc(F)cc1`, the call was inactive.

With `CC(C)C=O`, the outcome was inactive.

With `NC(=NCCCCCCN=C(N)/N=C(\N)Nc1ccc(Cl)cc1)/N=C(\N)Nc1ccc(Cl)cc1`, the AC50 is 21.9 µM (active) and the compound was called inactive.

As for `O=C(NO)c1ccccc1`, the AC50 is 19 µM (active) and 22.3 µM (active); the outcome was inactive.

For the compound `CCCCc1oc2ccccc2c1C(=O)c1cc(I)c(OCCN(CC)CC)c(I)c1`, the AC50 is 55.1 µM (active).

In the case of `CS(=O)(=O)c1ccc([C@@H](CC2CCCC2)C(=O)Nc2cnccn2)cc1Cl`, the AC50 was 68.4 µM (active).

For the compound `O=C(CC(=O)C(F)(F)C(F)(F)C(F)(F)F)c1cccs1`, the AC50 is 11.4 µM (active) and 50 µM (active).

In the case of `C=C(c1ccc(C(=O)O)cc1)c1cc2c(cc1C)C(C)(C)CCC2(C)C`, the result was inactive.

Regarding `CC(=O)Nc1ccc(O)cc1`, the compound was classed as inactive.

For the compound `OCC(CO)(CBr)CBr`, the call was inactive.

Regarding `CCN(CC)CC`, the call was inactive.

Take `c1cnc2c(c1)ccc1cccnc12`: the compound was classed as inactive.

On to `CCCCc1ccc2ccccc2c1S(=O)(=O)O`, for which the compound was classed as inactive.

Test system in another test: not listed separately
Description: ATG_AP_1_CIS: Attagene CIS-FACTORIAL HepG2 Assay for human Activator Protein 1 (AP-1) (AID 2282931). Conditions: HepG2 Attagene cis-factorial AP-1 reporter mRNA; actives raise or lower the signal. The method, boiled down:
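Cis-regulated reporter units transiently expressed in HepG2 report endogenous transcription-factor activity. Signal: reporter mRNA at 24 h, via RT-PCR and fluorescent capillary electrophoresis. Endpoint derived by bidirectional fitting, DMSO as negative control.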
As to `CN(Cc1cnc2nc(N)nc(N)c2n1)c1ccc(C(=O)N[C@@H](CCC(=O)O)C(=O)O)cc1`, the outcome was inactive.

Take `CCCCCCCCCCCC[N+](C)(C)Cc1ccccc1`: the call was inactive.

As for `Cc1ccc(C(=O)c2ccccc2)cc1`, the result was inactive.

For `O=CC(F)(F)C(F)(F)C(F)(F)C(F)F`, the compound was classed as inactive.

On to `C[C@]12CC[C@@H]3c4ccc(O)cc4CC[C@H]3[C@@H]1C[C@@H](O)[C@@H]2O`, for which the compound was called inactive.

In the case of `O=C1NS(=O)(=O)c2ccccc21`, the compound was called inactive.

In the case of `Cc1cc(C(C)(C)C)c(O)c(C(C)(C)C)c1`, the AC50 is 50.7 µM (active) and 80.6 µM (active).

As for `CCCCCCCCCCCC(=O)O`, the AC50 was 117 µM (active) and 60 µM (active).

Take `Cc1[nH]nc2c1N=C(c1ccccc1Cl)c1cc([N+](=O)[O-])ccc1N2`: the AC50 is 0.125 µM (active).

`CCCCC=O`: the outcome was inactive.

As for `CN(C)c1ccc(C(=C2C=CC(=[N+](C)C)C=C2)c2ccccc2)cc1`, the AC50 was 0.472 µM (active) and the outcome was inactive.

Consider `O=C1OC2(c3ccccc31)c1cc(I)c(O)c(I)c1Oc1c2cc(I)c(O)c1I`, for which the result was inactive.

On to `CC(O)COc1ccccc1` (stereo not given), for which the outcome was inactive.

Turning to `CN(C)CCOC(c1ccccc1)c1ccccc1`, the result was inactive.

With `N=C(N)c1ccc(OCCCCCOc2ccc(C(=N)N)cc2)cc1`, the AC50 was 0.813 µM (active).

On to `CCCCC(CC)C(=O)O` (stereo not given), for which the compound was classed as inactive.

In the case of `Cc1ccc2ccc3ccc(C)cc3c2c1`, the call was inactive.

For the compound `O=C(c1ccccc1)c1ccccc1`, the outcome was inactive.

As for `COCN(COC)c1nc(N(COC)COC)nc(N(COC)COC)n1`, the compound was called inactive.

Turning to `CC(C)c1c(C(=O)Nc2ccccc2)c(-c2ccccc2)c(-c2ccc(F)cc2)n1CC[C@@H](O)C[C@@H](O)CC(=O)O`, the call was inactive.

For `Cc1ccccc1C(OCCN(C)C)c1ccccc1` (stereo not given), the outcome was inactive.

Take `O=C(CCCN1CCC(O)(c2ccc(Cl)cc2)CC1)c1ccc(F)cc1`: the AC50 was 60.1 µM (active).

On to `CCCCCCCCCCCCCCC`, for which the compound was classed as inactive.

With `CC(C)C=O`, the AC50 was 61.2 µM (active) and the compound was classed as inactive.

Regarding `NC(=NCCCCCCN=C(N)/N=C(\N)Nc1ccc(Cl)cc1)/N=C(\N)Nc1ccc(Cl)cc1`, the AC50 was 49.5 µM (active) and the result was inactive.

Take `O=C(NO)c1ccccc1`: the AC50 was 26.5 µM (active) [middle of 4 runs].

As for `CCCCc1oc2ccccc2c1C(=O)c1cc(I)c(OCCN(CC)CC)c(I)c1`, the AC50 is 20.2 µM (active).

Turning to `O=C(CC(=O)C(F)(F)C(F)(F)C(F)(F)F)c1cccs1`, the AC50 was 35.2 µM (active) and 42 µM (active).

As to `C=C(c1ccc(C(=O)O)cc1)c1cc2c(cc1C)C(C)(C)CCC2(C)C`, the AC50 was 11.4 µM (active) and the result was inactive.

With `CC(=O)Nc1ccc(O)cc1`, the result was inactive.

`OCC(CO)(CBr)CBr`: the compound was classed as inactive.

As for `CCN(CC)CC`, the call was inactive.

Take `c1cnc2c(c1)ccc1cccnc12`: the outcome was inactive.

`CCCCc1ccc2ccccc2c1S(=O)(=O)O`: the compound was classed as inactive.

Values taken from PubChem BioAssay (EPA / NIEHS).
